Reference: PubChem BioAssay (NCI)
Values joined by “and” are separate entries in the source; they are usually repeats but may differ in a detail not shown here. Equal values may be shown once. The panel holds about 83,000 compounds, 20% with a hit somewhere; the sample as a whole holds those more often.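 Assay: single dose, 48 h. Readout: percent growth (0 = no net growth; negative = cell death). Active: <10.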 Active and inactive are the calls of the source.

System: MCF7 breast
Assay: NCI-60 one-dose screen, 48 h (100 = growth as untreated, 0 = no growth, -100 = all killed)
Settings: 10 µM unless noted
Procedure: Growth inhibition of the MCF7 human tumor cell line is measured as a screen for anti-cancer activity. Cells are grown in 96 well plates and exposed to the test compound for 48 hours. Compounds are tested at a single concentration, which is 10^-5 M for most compounds. The reported endpoint is percent growth (GI% or GIPRCNT), where numbers from 0 - 100% represent growth inhibition, and numbers from -100% - 0 represent cell death. For example, a value of 40 represents 60% growth inhibition. A value of 0 means no net growth occurred over the course of the experiment. A value of -40 indicates 40% of cells at the beginning of the experiment died by the end of the experiment. A value of -100 means all cells are dead at the end of the experiment.
NCI-60 Human Tumor Cell Lines Screen was performed using the standard one-dose NCI protocol, which is described in more detail at https://dtp.cancer.gov/discovery_development/nci-60/default.htm.
Compounds with GIPRCNT values below 10 were considered active. Activity score was based on GIPRCNT using the following formula: […]
Score is 0 for GIPRCNT values of 100 or above, 50 for GIPRCNT values of 0, and 100 for GIPRCNT values of -100.

`CCOC(=O)COc1cc(-c2ccccc2F)nc2cc3c(cc12)OCO3` was tested. Which growth did it give?
The growth was 42.6% [100 µM] (inactive) and 19.5% [100 µM] (inactive).

`Clc1ccccc1C(c1ccccc1)(c1ccccc1)n1ccnc1` was tested. Which growth did it give?
Its growth is 18.3% (inactive).

With `Oc1c(C(Nc2ccccc2)c2ccccc2)ccc2cccnc12` (stereo not given) as the molecule, how does the growth read?
Its growth is 16.3% (inactive).

For `O=C(Cc1nc2cc(Cl)c(Cl)cc2nc1CC(=O)c1cccnc1)c1cccnc1`, which growth is on record?
Its growth is 29.6% (inactive).

`O=C(/C=C/C(Cl)(Cl)Cl)Nc1ccc(Cl)cc1` was tested. Which growth did it give?
Its growth is 99.8% (inactive).

With `Cc1ccc(/C=C2\CNC/C(=C\c3ccc(C)cc3)C2=O)cc1` as the molecule, how does the growth read?
The growth was 1.76% (active).

`CC1C(c2ccccc2)OCCN1C(=S)Nc1ccc(S(=O)(=O)N2CCCCC2)cc1` (stereo not given) was tested. Which growth did it give?
Its growth is 91.3% (inactive).

How did the growth turn out when `COc1ccc(OC)c(Cc2cnc3nc(N)nc(N)c3c2C)c1` was run?
The growth was 3.33% [100 µM] (active) and -100% [100 µM] (active).

For `NCCCN(CCCN)CCCNCc1c2ccccc2c(CNCCCN(CCCN)CCCN)c2ccccc12`, which growth is on record?
The growth was 97.1% (inactive).

How did the growth turn out when `CC(=O)C1Cc2ccccc2C1=O` (stereo not given) was run?
Its growth is 95.4% (inactive).

With `COC1CC(C)C(OC)c2cc(O)cc(c2O)NC(=O)/C(C)=C/C=C\C(C)C(OC(N)=O)/C(C)=C\C(C)C1OC` (stereo not given) as the molecule, how does the growth read?
Its growth is 20.8% (inactive).

For `O=C(c1ccccc1)c1cc2ccccc2oc1=O`, which growth is on record?
The growth was 108% (inactive).

`COc1ccc2c(c1)C(OC)C1c3c(cc4c(c3-2)OCO4)CCN1C` (stereo not given) was tested. Which growth did it give?
Its growth is -76.9% [100 µM] (active) and -70% [100 µM] (active).

With `CC(=O)c1c(O)c(C)c(O)c2c1OC1=CC(=O)C(C(C)=O)C(=O)C12C` (stereo not given) as the molecule, how does the growth read?
Its growth is 128% (inactive).

For `C[C@@]1(CO)[C@H](O)CC[C@@]2(C)[C@H]1CC[C@H]1C[C@@H]3C[C@@]12CC[C@@]3(O)COC(=O)CN`, which growth is on record?
The growth was 36.9% (inactive).

How did the growth turn out when `CCCCCCCCCCCC1=NCCCN1CCCC` was run?
Its growth is 91.1% (inactive).

`O=C1C=CC(O)=CC1=P(c1ccccc1)(c1ccccc1)c1ccccc1` was tested. Which growth did it give?
The growth was 91.7% (inactive).

Which growth does the source give for `CCCCCCCCCCCCCCCCSC(=NCC)NCC` here?
The growth was -66.3% (active).

`CCCCN(CCCC)CCCCCCCCCCO` was tested. Which growth did it give?
Its growth is 99% (inactive).

With `CCCCCCCCCCCC[n+]1ccc(CCCCCCCCC)cc1` as the molecule, how does the growth read?
The growth was -5.44% (active).

How did the growth turn out when `Clc1ccc(Cc2nc3ccccc3s2)cc1` was run?
Its growth is 77.4% (inactive).

With `Clc1ccc(-n2ncc3c(NCCCN4CCOCC4)ncnc32)cc1` as the molecule, how does the growth read?
Its growth is 89.9% (inactive).

`O=C1/C(=C/c2ccccn2)CCc2ccccc21` was tested. Which growth did it give?
Its growth is 59.4% (inactive).

`O=[N+]([O-])c1ccc(C(Br)c2ccc([N+](=O)[O-])cc2)cc1` was tested. Which growth did it give?
Its growth is 70.8% (inactive).

Which growth does the source give for `COc1ccc(C(OCC2OC(n3ccc(NC(=O)c4ccccc4)nc3=O)C(O)C2O)(c2ccccc2)c2ccccc2)cc1` (stereo not given) here?
Its growth is 13.3% (inactive).

For `Oc1c(Cl)cc(Cl)cc1C=NCC1CCC(CN=Cc2cc(Cl)cc(Cl)c2O)CC1` (stereo not given), which growth is on record?
Its growth is 78.1% (inactive).

With `CCCCCCCCCCCCCCCC[N+]1(C)CCCC1c1cccnc1` (stereo not given) as the molecule, how does the growth read?
The growth was 41% (inactive).

For `c1ccc2sc(SSN3CC4CCC(CC4)C3)nc2c1`, which growth is on record?
Its growth is 107% (inactive).

Which growth does the source give for `CC1=CC(=NC(=O)CBr)C=C/C1=N\S(=O)(=O)c1ccccc1` here?
The growth was 16.3% (inactive).

With `C/C=C/c1cc2c(c(=O)o1)C(=O)[C@@H](O)[C@H](C)O2` as the molecule, how does the growth read?
Its growth is 26.1% (inactive).

For `CCCCCC/C=C1\CCC(CN2CCCC2)C1=O` (stereo not given), which growth is on record?
The growth was 7.97% (active).

With `CCN1CCCC(Nc2cc(C)nc(/N=C(/N)Nc3ccc(Cl)c(Cl)c3)n2)C1` (stereo not given) as the molecule, how does the growth read?
Its growth is -73.5% (active).

Which growth does the source give for `Cc1ccc2c(c1)sc(-c1ccc(N(C)C)cc1)[n+]2C` here?
Its growth is 3.8% (active).

How did the growth turn out when `NC(=S)Nc1ccc2c(c1)Cc1ccccc1-2` was run?
The growth was 70.1% (inactive).

`COc1cc(/C=C/c2ccnc3ccccc23)cc(OC)c1OC` was tested. Which growth did it give?
Its growth is 16.1% (inactive).

For `O=C1c2ccccc2C(=O)c2c(O)c(Cl)cc(O)c21`, which growth is on record?
The growth was 49.9% (inactive).

For `CCOC(=O)c1c(C)[nH]c2ccc(O)cc12`, which growth is on record?
Its growth is 83.4% (inactive).

`O=[N+]([O-])c1ccc(N2CCN(Cc3ccccc3)CC2)c2c1no[n+]2[O-]` was tested. Which growth did it give?
Its growth is 7.84% (active).

Which growth does the source give for `CN1CCC(c2ccccc2)(c2ccccc2)C(=O)C1` here?
Its growth is 27.7% (inactive).

How did the growth turn out when `CC(C)c1ccc(C(=O)OC2CCCC2)cc1` was run?
Its growth is 95.7% (inactive).
